Test results: PubChem BioAssay (Tox21)
A number with no mark means an inactive call. Results filed as inconclusive are left out. Entries that show only a call come without a potency. The source made the active and inactive calls. Unless noted, calls follow the shape of the full dose curve.

Legend:
[1] = Nuclear factor erythroid 2-related factor 2/antioxidant responsive element (Nrf2/ARE) small molecule agonists: qHTS cell viability counter screen in human keratinocytes (AID 1919968; active = well fitted curve in the direction sought with a large enough effect in the repeat runs; an effect the other way counts as inactive or inconclusive; also: nearly all actives have a fitted effect of over 55% in size; also: potency is read from the fitted curve at half-maximal effect)
How it was run: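 KeratinoSens cells (HaCaT keratinocytes stably carrying an ARE-luciferase reporter) were seeded at 1,500 cells/well and rested 5 h at 37 C/5% CO2. They were then exposed to compounds in DMSO for 23 h. Viability was read by CellTiter-Fluor fluorescence after 1 h.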

[2] = Nuclear factor erythroid 2-related factor 2/antioxidant responsive element (Nrf2/ARE) small molecule agonists: luciferase reporter gene qHTS assay in human keratinocytes (AID 1919969); also: nearly all actives have a fitted effect of over 35% in size; also: potency is read from the fitted curve at half-maximal effect
[3] = target: Gonadotropin-releasing hormone receptor (Homo sapiens) (UniProt P30968); assay: Human gonadotropin-releasing hormone receptor (GnRHR) small molecule agonists, calcium flux assay in GnRHR-HEK293 cells (AID 1920063); also: nearly all actives have a fitted effect of over 35% in size; also: potency is read from the fitted curve at half-maximal effect
Gonadotropin-releasing hormone receptor (Homo sapiens), sequence (P30968 whole entry, looked up): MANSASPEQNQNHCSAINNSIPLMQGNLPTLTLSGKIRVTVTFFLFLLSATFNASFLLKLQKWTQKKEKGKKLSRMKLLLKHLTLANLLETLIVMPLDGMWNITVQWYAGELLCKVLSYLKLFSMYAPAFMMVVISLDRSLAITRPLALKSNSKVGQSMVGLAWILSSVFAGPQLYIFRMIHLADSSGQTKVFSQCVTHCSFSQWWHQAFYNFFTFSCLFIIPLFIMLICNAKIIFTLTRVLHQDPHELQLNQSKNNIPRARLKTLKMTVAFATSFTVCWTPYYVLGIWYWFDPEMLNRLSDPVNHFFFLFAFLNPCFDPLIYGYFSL
How it was run: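 HEK293 cells stably expressing human GnRHR were plated 18 h at 37 °C, loaded with calcium dye 1 h at 37 °C, then given compound in agonist mode; fluorescence (Ex/Em 480/540) read kinetically for 3 min at 1 s intervals.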

[4] = target: KiSS-1 receptor (Homo sapiens) (UniProt Q969F8); assay: Human kisspeptin (KISS1R) small molecule agonists, calcium flux assay in KISS1R-HEK293 cells (AID 1920064; active = well fitted curve in the direction sought with a large enough effect in the repeat runs; an effect the other way counts as inactive or inconclusive)
KiSS-1 receptor (Homo sapiens), sequence (Q969F8 whole entry, looked up): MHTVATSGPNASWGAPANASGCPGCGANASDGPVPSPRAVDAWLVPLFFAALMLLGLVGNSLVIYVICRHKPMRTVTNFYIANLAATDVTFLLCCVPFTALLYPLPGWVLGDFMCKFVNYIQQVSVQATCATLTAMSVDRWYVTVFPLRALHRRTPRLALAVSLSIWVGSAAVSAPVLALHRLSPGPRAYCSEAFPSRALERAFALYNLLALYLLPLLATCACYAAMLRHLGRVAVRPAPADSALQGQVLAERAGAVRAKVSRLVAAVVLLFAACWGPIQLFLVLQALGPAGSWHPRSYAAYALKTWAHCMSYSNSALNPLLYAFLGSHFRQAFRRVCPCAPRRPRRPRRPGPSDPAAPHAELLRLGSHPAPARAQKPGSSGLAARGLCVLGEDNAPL
How it was run: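 HEK293 cells stably expressing human KISS1R were plated 18 h at 37 °C, loaded with calcium dye for 1 h at 37 °C, then given compound by pin tool. Fluorescence (Ex/Em 480/540) was read kinetically for 3 min.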

[5] = G protein-coupled receptor (GPCR) small molecule agonists, calcium flux assay: HEK293 wild type cell line counter screen (AID 1920065)
How it was run: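 Cells were plated and cultured 18 h at 37 C/5% CO2, then loaded with calcium dye for 1 h at 37 C. Compounds in DMSO were pin-transferred in agonist mode, and fluorescence (Ex/Em 480/540) was read kinetically for 3 min at 1 s intervals.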

[6] = p53 small molecule agonists, cell-based qHTS assay with rat liver microsomes (AID 1963578)
How it was run: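 Quantitative HTS of the Tox21 10K library: p53RE-bla cells, rat liver microsomes plus NADPH at 0.5 mg/mL final each, 16 h at 37 C, beta-lactamase fluorescence detection.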

[7] = p53 small molecule agonists, cell-based qHTS assay with human liver microsomes: qHTS cell viability counter screen (AID 1963579); also: nearly all actives have a fitted effect of over 45% in size; also: potency is read from the fitted curve at half-maximal effect
How it was run: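 Viability of p53RE-bla cells is measured as CellTiter-Glo luminescence following a 16 h, 37 C incubation with compound, liver microsomes from human donors and NADPH.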

[8] = p53 small molecule agonists, cell-based qHTS assay with rat liver microsomes: qHTS cell viability counter screen (AID 1963580); also: nearly all actives have a fitted effect of over 45% in size
How it was run: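 p53RE-bla HCT-116 cells (4,000/well) rested 5 h at 37 C, then given Tox21 compounds in DMSO with rat liver microsomes (0.5 mg/mL final) plus NADPH (0.5 mg/mL final) for 16 h at 37 C. Viability read by CellTiter-Glo luminescence after 30 min at room temperature.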

[9] = p53 small molecule agonists, cell-based qHTS assay (AID 1963582; active = well fitted activation curve with a large enough effect in the signal ratio in the repeat runs, not every such curve was filed as active; the % refers to the signal ratio; also: potency is read from the fitted curve at half-maximal effect)
How it was run: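 p53RE-bla beta-lactamase reporter cells rested 5 h at 37 C/5% CO2, then received compounds in DMSO by pin transfer and were incubated 16 h at 37 C. LiveBLAzer B/G FRET substrate was loaded for 2 h at room temperature before fluorescence reading.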

[10] = target: 5-hydroxytryptamine receptor 2A (Homo sapiens) (UniProt P28223); assay: 5-hydroxytryptamine receptor 2A (HTR2A) small molecule antagonists, cell-based qHTS assay (AID 1963586); also: nearly all actives have a fitted effect of over 45% in size; also: potency is read from the fitted curve at half-maximal effect
5-hydroxytryptamine receptor 2A (Homo sapiens), sequence (P28223 whole entry, looked up): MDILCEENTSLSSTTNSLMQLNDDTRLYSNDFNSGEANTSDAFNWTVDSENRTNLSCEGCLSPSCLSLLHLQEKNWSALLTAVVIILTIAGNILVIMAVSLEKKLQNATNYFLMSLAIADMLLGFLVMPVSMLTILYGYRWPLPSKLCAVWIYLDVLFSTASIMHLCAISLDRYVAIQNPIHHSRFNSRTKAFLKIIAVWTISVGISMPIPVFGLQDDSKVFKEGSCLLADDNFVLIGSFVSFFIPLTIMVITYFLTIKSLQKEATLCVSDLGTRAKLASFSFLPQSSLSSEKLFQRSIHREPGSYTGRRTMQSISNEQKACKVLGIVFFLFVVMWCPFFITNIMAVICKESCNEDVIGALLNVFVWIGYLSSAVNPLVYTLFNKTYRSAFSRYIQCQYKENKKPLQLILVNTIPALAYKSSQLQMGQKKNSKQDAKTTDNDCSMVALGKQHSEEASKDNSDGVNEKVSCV
How it was run: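 Antagonist-mode intracellular calcium assay: DOI (4 nM) added after 5 min compound pre-incubation at room temperature to dye-loaded HTR2A-CHO cells. Fluorescence followed for 3 min, sampled every second.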

[11] = target: 5-hydroxytryptamine receptor 2A (Homo sapiens) (UniProt P28223); assay: 5-hydroxytryptamine receptor 2A (HTR2A) small molecule agonists, cell-based qHTS assay (AID 1963587); also: nearly all actives have a fitted effect of over 30% in size
How it was run: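 HTR2A-CHO cells, plated 18 h at 37 C/5% CO2, dye-loaded 1 h at 37 C; compounds in DMSO added by pin tool (agonist mode). Intracellular calcium flux read as kinetic fluorescence on FDSS over 2 min at 1 s intervals.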

[12] = target: Muscarinic acetylcholine receptor M1 (Homo sapiens) (UniProt P11229); assay: Cholinergic receptor muscarinic 1 (CHRM1) small molecule antagonists, cell-based qHTS assay (AID 1963588); also: nearly all actives have a fitted effect of over 40% in size; also: potency is read from the fitted curve at half-maximal effect
Muscarinic acetylcholine receptor M1 (Homo sapiens), sequence (P11229 whole entry, looked up): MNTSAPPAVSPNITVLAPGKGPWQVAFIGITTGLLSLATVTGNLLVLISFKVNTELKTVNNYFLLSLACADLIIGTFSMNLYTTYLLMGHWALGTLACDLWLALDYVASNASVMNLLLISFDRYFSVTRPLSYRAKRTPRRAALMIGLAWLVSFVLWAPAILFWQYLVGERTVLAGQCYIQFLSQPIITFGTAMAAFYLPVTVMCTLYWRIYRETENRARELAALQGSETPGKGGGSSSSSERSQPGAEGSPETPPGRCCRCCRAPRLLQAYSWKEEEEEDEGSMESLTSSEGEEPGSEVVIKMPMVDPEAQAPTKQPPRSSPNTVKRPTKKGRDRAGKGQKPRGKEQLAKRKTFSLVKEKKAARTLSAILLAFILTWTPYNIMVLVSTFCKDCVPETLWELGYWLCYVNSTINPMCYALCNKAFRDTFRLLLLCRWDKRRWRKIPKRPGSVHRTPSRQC
How it was run: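 CHRM1-CHO calcium-flux assay, antagonist mode. Cells were seeded 18 h, dye-loaded 1 h at 37 C and given compound for 5 min at RT, then acetylcholine was added at 50nM. FDSS fluorescence was read 3 min; 15 concentrations, three runs.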

[13] = target: Muscarinic acetylcholine receptor M1 (Homo sapiens) (UniProt P11229); assay: Cholinergic receptor muscarinic 1 (CHRM1) small molecule agonists, cell-based qHTS assay (AID 1963589); also: nearly all actives have a fitted effect of over 35% in size
How it was run: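 CHO cells stably expressing human CHRM1, seeded 18 h at 37 C/5% CO2, dye-loaded 1 h at 37 C, then given compound in agonist mode; intracellular calcium fluorescence read kinetically at 1 s intervals. Fifteen concentrations, three independent runs.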

[14] = cAMP Responsive Elements (CRE) small molecule agonists, cell-based qHTS assay (AID 1963590)
How it was run: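 CRE-bla HEK 293T cells in DMEM with 10% dialyzed FBS, NEAA, pyruvate and 25 mM HEPES were plated 18 h at 37 C/5% CO2, then exposed to compounds in DMSO for 3 h before LiveBLAzer B/G FRET substrate addition.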

[15] = cAMP Responsive Elements (CRE) small molecule antagonists, cell-based qHTS assay (AID 1963591; active = well fitted inhibition curve with a large enough effect in the signal ratio in the repeat runs, not every such curve was filed as active; the % refers to the signal ratio)
How it was run: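 CRE-bla HEK293T cells were plated 18 h at 37 °C/5% CO2, pinned with compound in DMSO, then stimulated with NKH477 at 0.25 uM final for 3 h. LiveBLAzer B/G FRET substrate was added and plates incubated 2 h at room temperature.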

[16] = target: Beta-2 adrenergic receptor (Homo sapiens) (UniProt P07550); assay: Adrenergic beta2 receptor (ADRB2) small molecule antagonists, cell-based qHTS assay (AID 1963592); also: nearly all actives have a fitted effect of over 50% in size; also: potency is read from the fitted curve at half-maximal effect
Beta-2 adrenergic receptor (Homo sapiens), sequence (P07550 whole entry, looked up): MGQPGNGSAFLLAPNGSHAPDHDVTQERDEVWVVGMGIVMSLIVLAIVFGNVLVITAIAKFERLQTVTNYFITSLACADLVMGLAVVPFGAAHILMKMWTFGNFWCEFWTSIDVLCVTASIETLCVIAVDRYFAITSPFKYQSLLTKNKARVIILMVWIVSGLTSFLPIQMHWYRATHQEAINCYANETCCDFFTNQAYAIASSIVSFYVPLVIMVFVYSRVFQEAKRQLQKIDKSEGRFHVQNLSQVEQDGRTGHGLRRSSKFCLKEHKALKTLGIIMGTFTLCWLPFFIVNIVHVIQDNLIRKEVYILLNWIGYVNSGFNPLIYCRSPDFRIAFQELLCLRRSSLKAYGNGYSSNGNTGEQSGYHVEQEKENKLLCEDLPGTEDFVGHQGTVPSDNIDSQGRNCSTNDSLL
How it was run: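 Cells (CHO, stable ADRB2 overexpression) incubated 18-20hr at 37C; compounds added from DMSO; agonist mix (1nM isoproterenol, 100uM IBMX, 25uM Ro-20-1724) added; 0.5hr RT; d2-cAMP and anti-cAMP-cryptate added; 1hr RT; 665/615 nm read.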

[17] = target: D(2) dopamine receptor (Homo sapiens) (UniProt P14416); assay: Dopamine D2 receptor (DRD2) small molecule antagonists, cell-based qHTS assay (AID 1963595; active = well fitted inhibition curve with a large enough effect in the signal ratio in the repeat runs, with a control signal flat; the % refers to the signal ratio; also: potency is read from the fitted curve at half-maximal effect)
D(2) dopamine receptor (Homo sapiens), sequence (P14416 whole entry, looked up): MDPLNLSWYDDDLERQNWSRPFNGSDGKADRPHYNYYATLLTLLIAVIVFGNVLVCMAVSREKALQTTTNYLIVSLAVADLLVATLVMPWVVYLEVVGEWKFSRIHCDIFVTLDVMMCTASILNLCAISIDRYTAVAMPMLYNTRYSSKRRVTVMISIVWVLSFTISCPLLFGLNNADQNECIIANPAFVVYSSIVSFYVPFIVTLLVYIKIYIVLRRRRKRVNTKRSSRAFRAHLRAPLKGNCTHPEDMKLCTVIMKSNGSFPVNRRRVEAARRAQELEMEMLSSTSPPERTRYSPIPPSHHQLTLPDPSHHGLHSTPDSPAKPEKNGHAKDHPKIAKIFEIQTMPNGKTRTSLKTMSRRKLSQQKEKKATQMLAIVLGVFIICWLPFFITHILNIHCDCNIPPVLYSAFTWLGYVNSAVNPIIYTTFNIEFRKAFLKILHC
How it was run: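 Stable D2 receptor HEK293 line, 24 h after seeding. Compound preincubated 10 min, then quinpirole (12 nM) with forskolin analogue NKH477 (200 nM), 30 min, room temperature. Detection by time-resolved FRET of cAMP.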

[18] = target: D(2) dopamine receptor (Homo sapiens) (UniProt P14416); assay: Dopamine D2 receptor (DRD2) small molecule agonists, cell-based qHTS assay (AID 1963594); also: nearly all actives have a fitted effect of over 35% in size
How it was run: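 HEK293 cells stably expressing DRD2 were cultured 24 h at 37 C, then given Ro20-1724 (0.1 mM final) and compounds for 10 min at room temperature. NKH477 (200nM) was then added for 30 min. cAMP was read by HTRF.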

[19] = p53 small molecule agonists, cell-based qHTS assay: qHTS cell viability counter screen (AID 1963581); also: nearly all actives have a fitted effect of over 45% in size
How it was run: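 p53RE-bla HCT-116 cells were exposed to compounds for 16 h at 37 C; after the beta-lactamase FRET read in the same wells, CellTiter-Glo was added and luminescence (intracellular ATP) read after 30 min at room temperature.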

[20] = target: Beta-2 adrenergic receptor (Homo sapiens) (UniProt P07550); assay: Adrenergic beta2 receptor (ADRB2) small molecule agonists, cell-based qHTS assay (AID 1963593);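 also: CHO cells stably overexpressing human ADRB2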
How it was run: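 CHO cells stably over-expressing ADRB2 were plated overnight at 37C, then dosed with compounds plus a stimulation mix containing 100uM IBMX and 25uM Ro-20-1724 for 0.5hr at room temperature. cAMP was measured by HTRF competition, 1hr.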

Row | SMILES | Potency [1] | Potency [2] | Potency [3] | Potency [4] | Potency [5] | Potency [6] | Potency [7] | Potency [8] | Potency [9] | Potency [10] | Potency [11] | Potency [12] | Potency [13] | Potency [14] | Potency [15] | Potency [16] | Potency [17] | Potency [18] | Potency [19] | Potency [20]
1 | CCN(Cc1ccccc1)c1ccccc1 | inactive | inactive | inactive | inactive | inactive | inactive | inactive | inactive | inactive | inactive | inactive | inactive | inactive | inactive | inactive | inactive | inactive |  |  | 
2 | Fc1ccc(C(c2ccc(F)cc2)N2CCNCC2)cc1 | inactive | inactive | inactive | inactive | inactive | inactive | inactive | inactive | inactive |  | inactive | 2.9 µM (active) | inactive | inactive | inactive | inactive | inactive | inactive |  | 
3 | CCCCCCCCCCCCCCCCCCNC(=O)OC1CCN(C(=O)OC[C@H](COC(=O)N(Cc2cccc[n+]2CC)C(=O)c2ccccc2OC)OC)CC1 | 10.6 µM (active) | inactive | inactive | inactive | inactive | inactive | inactive | inactive |  | inactive | inactive |  | inactive |  |  |  |  | inactive | inactive | 
4 | Nc1ccc2ccccc2c1S(=O)(=O)O | inactive | 44.1 µM (active) | inactive | inactive | inactive | inactive | inactive | inactive |  | inactive | inactive | inactive |  | inactive | inactive | inactive | inactive | inactive |  | 
5 | O=c1[nH]c(=O)n([C@H]2C[C@H](O)[C@@H](CO)O2)cc1F | inactive | inactive | inactive | inactive | inactive | inactive | inactive | inactive | 446 nM (active) |  |  |  |  |  | inactive |  | inactive |  |  | 
6 | C[C@@H](O)C(=O)O | inactive | inactive | inactive | inactive | inactive | inactive | inactive | inactive |  |  |  |  |  | inactive | inactive |  | inactive | inactive | inactive | 
7 | CC(=O)OCCC(C)CC(C)(C)C (centres undefined) | inactive | inactive | inactive | inactive | inactive | inactive | inactive |  | inactive | inactive | inactive |  | inactive | inactive | inactive |  | inactive | inactive | inactive | inactive
8 | CC1=Nc2ccc3ccccc3c2C1(C)C | inactive | 68.6 µM (active) | 38.9 µM (active) | inactive | inactive | inactive | inactive | inactive |  |  | inactive | inactive |  |  |  |  | inactive | inactive | inactive | 
9 | COc1ccc2c(c1)c(CC(=O)OC/C=C(\C)CC/C=C(\C)CCC=C(C)C)c(C)n2C(=O)c1ccc(Cl)cc1 | inactive | inactive | inactive | inactive | inactive | inactive | inactive |  | inactive | inactive | inactive | inactive | inactive | inactive | inactive | inactive | inactive | inactive | inactive | inactive
10 | COc1ccc2cc(S(=O)(=O)N[C@H](CC(=O)N[C@H](Cc3ccc(CN4[C@H](C)CCC[C@@H]4C)cc3)C(=O)N(C)C(C)C)c3ccc4c(c3)OCO4)ccc2c1 | 41 µM (active) | inactive | inactive | inactive | inactive | inactive | 43.3 µM (active) | inactive |  | inactive | inactive | 0.794 µM (active) | inactive |  |  | inactive |  |  |  | inactive
11 | O=C1OC(=O)c2cc(Oc3ccc4c(c3)C(=O)OC4=O)ccc21 | inactive | inactive | inactive | inactive | inactive | inactive | inactive | inactive |  | inactive |  | inactive | inactive | inactive | inactive | inactive | inactive | inactive | inactive | 
12 | COc1ccc(/C=C/c2cc(OC)cc(=O)o2)cc1 | inactive | inactive | inactive | inactive | inactive | inactive | inactive | inactive |  | 9.64 µM (active) | inactive | inactive | inactive |  | inactive | inactive | inactive | inactive |  | inactive
13 | CCOC(=O)COC(=O)c1cc(Oc2ccc(C(F)(F)F)cc2Cl)ccc1[N+](=O)[O-] | inactive | inactive | inactive | inactive | inactive | inactive | inactive | inactive |  | inactive | inactive | inactive | inactive |  |  | 61.1 µM (active) |  | inactive | inactive | 
14 | CC(C)(C)c1cc(/C=C2\SC(=N)NC2=O)cc(C(C)(C)C)c1O | 30.6 µM (active) | inactive | inactive | inactive | inactive | inactive | inactive | inactive |  |  | inactive | inactive | inactive |  |  |  | inactive |  |  | 
15 | COc1ccc(S(=O)(=O)N2C(=O)[C@@](c3ccccc3OC)(N3C[C@H](O)C[C@H]3C(=O)N(C)C)c3cc(Cl)ccc32)c(OC)c1 | inactive | inactive | inactive | inactive | inactive | inactive | inactive | inactive |  | inactive |  |  | inactive |  |  | inactive |  |  | inactive | 
16 | CC[C@H]1O[C@]2(CC[C@@H]1C)C[C@@H]1C[C@@H](C/C=C(\C)C[C@@H](C)/C=C/C=C3\CO[C@@H]4[C@H](O)C(C)=C[C@@H](C(=O)O1)[C@]34O)O2 | 15.2 µM (active) | inactive | inactive | inactive | inactive | inactive | inactive | inactive |  | inactive | inactive | inactive | inactive |  |  | inactive | 48.1 µM (active) | inactive | inactive | 
